Test in all cases: PBM binding z-score (relative to random genomic background probes); higher = stronger binding; sequences stand for … in GC…GCGATTGACAGCGTAGAATGAAGG
Test [1] relates to RARb homodimer (NR concentration 270 nM). In short, it runs like this: (§1)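 Binding buffer was PBS pH 7.4 with 2% milk, 0.02% Triton X-100, 1 mM DTT, 0.2 mg/mL BSA and 0.4 mg/ml salmon testes DNA. In it, ligand-free nuclear receptor dimers were incubated 1 h on custom Agilent 4×180K protein-binding microarrays carrying double-stranded probes. Antibodies against each partner (one per run) detected binding, and z-scores were calculated against random background probes after regression normalization of scanned fluorescence.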

Test [2] relates to RARg:RXRa (NR concentration 270 nM, RXRa partner concentration 90 nM). Put shortly:
as §1

In test [3] the test system is RARg homodimer (NR concentration 270 nM). In short, it runs like this:
as §1

In test [4] the test system is RXRa DBDmut IVT, anti-RXR (DBD mutation: RXRa K156A/R161A, NR concentration 90 nM). Put shortly: as §1
For test [5], the system named is RXRa homodimer (NR concentration 180 nM). In short, it runs like this:
as §1

Test [6] has as its system THRa:RXRa (NR concentration 90 nM, RXRa partner concentration 90 nM). In short, it runs like this: as §1
Test [7] concerns THRa homodimer (NR concentration 90 nM). In short, it runs like this: as §1
Test [8] deals with VDR homodimer (NR concentration 270 nM). Put shortly: as §1

Consider TCTAGCAGGCCAGAGGGTCACACAAGAGGTACGG, for which the PBM binding z-score is 3.1 in test [1]; 3.52 in test [2]; 3.05 in test [3]; 0.175 in test [4]; 4 in test [5]; 2.25 in test [6]. Also, the PBM binding z-score turned out to be 0.165 in test [7] and 0.773 in test [8].
Regarding CAAACTAGGTCACGGGAAGGTCAAAGTCCGCATG, the PBM binding z-score was 5.63 in test [1]; 8.25 in test [2]; 7.46 in test [3]; 2.31 in test [4]; 6.72 in test [5]; 4.73 in test [6]. Further, the results for the PBM binding z-score in test [7] and in test [8] were 3.09 and 3.1, respectively.
In the case of TAGTCTAGGTCAGATCGGGCCAGTATACGCTATA, the PBM binding z-score was 2.21 in test [1]; 2.72 in test [2]; 3.51 in test [3]; -0.14 in test [4]; 1.39 in test [5]; 4.26 in test [6]. For the same sequence, the PBM binding z-score was 0.664 in test [7] and -0.0113 in test [8].
Take ATAAGTAGGTTAAGGGTCATTCAGGTTGGTTCGC: the PBM binding z-score came out at 4.19 in test [1]; 4.8 in test [2]; 3.75 in test [3]; 2.28 in test [4]; 6.11 in test [5]; 3.65 in test [6]. The PBM binding z-score was found to be 2.27 in test [7] and 4.94 in test [8].
In the case of CGTCCAAGGTCATAGGAGGTCAGTAAAGACAGAT, the PBM binding z-score in test [1] was 5.26; in test [2], 6.85; in test [3] it was 7.38; in test [4], 4.16; in test [5], 6.73; in test [6], 5.25. Besides, the results for the PBM binding z-score in test [7] and in test [8] were 3.1 and 4.5, respectively.
Take TCTGCTAGGTCAACGCTGGTCAGCTAATCTGCTA: the PBM binding z-score is 3.46 in test [1]; 4.21 in test [2]; 5.26 in test [3]; 0.991 in test [4]; 2.33 in test [5]; 3.52 in test [6]. The PBM binding z-score is 0.43 in test [7] and -0.576 in test [8].
For CCAGACAGGTGAAAGGTAACTCTGTCTGGTACGC, the PBM binding z-score was 0.719 in test [1]; 1.24 in test [2]; 0.754 in test [3]; 0.07 in test [4]; 2.07 in test [5]; 1.01 in test [6]. Also, the PBM binding z-score was -0.229 in test [7] and 0.0648 in test [8].
Consider GCTTCTAGGTCAACTGATGGTCAGCTAAAGCTCG, for which the PBM binding z-score was 3.97 in test [1]; 5.38 in test [2]; 5.89 in test [3]; 1.54 in test [4]; 3.56 in test [5]; 3.5 in test [6]. For the same sequence, the PBM binding z-score in test [7] was found to be 1.79; in test [8], 0.255.
For the sequence AGTCAAAGTTCACTAGGTAACGTATGATTCAGCT, the PBM binding z-score in test [1] came to 3.72; in test [2], 4.86; in test [3], 5.88; in test [4] it was 4.22; in test [5], 3.76; in test [6], 2. Besides, the PBM binding z-score in test [7] is 0.141; in test [8], 3.34.
In the case of AGAATGAGGTTACCAAAGATCAGGGACACGCTTG, the PBM binding z-score was 1.72 in test [1]; 2.29 in test [2]; 1.89 in test [3]; 1.2 in test [4]; 2.64 in test [5]; 3.33 in test [6]. The results for the PBM binding z-score in test [7] and in test [8] were 2.17 and 0.768, respectively.
As for TCATATAGGTAAACCGGTGAAAGTCCGTAAGTTA, the PBM binding z-score in test [1] is 0.357; in test [2] it was 0.195; in test [3], 0.0982; in test [4] it was 1.45; in test [5], 0.746; in test [6], 0.262. For the same sequence, the figures for the PBM binding z-score in test [7] and in test [8] were 0.203 and 0.541, respectively.
As for GGAACGAGGGCTAGTTGATAGCAGAGTTTGATGG, the PBM binding z-score is -0.317 in test [1]; -0.308 in test [2]; -0.0732 in test [3]; 0.278 in test [4]; -0.467 in test [5]; -0.749 in test [6]. Also, the PBM binding z-score was -1.03 in test [7] and -0.367 in test [8].
Turning to ATACCAAGGTAATCGTGAGGTCGTTGATACTAAC, the PBM binding z-score in test [1] was 1.44; in test [2], 1.55; in test [3] it was 0.586; in test [4], 0.482; in test [5], 1.2; in test [6] it was 3.27. Besides, the PBM binding z-score in test [7] was 2.64; in test [8], 3.08.
Take TGTATTAGTTGAAGGGCAACCGACGAGTCCGTTT: the PBM binding z-score in test [1] is 1.63; in test [2], 0.727; in test [3], 1.06; in test [4], 0.401; in test [5] it was 0.406; in test [6], 0.237. Also, the results for the PBM binding z-score in test [7] and in test [8] were 0.213 and 1.55, respectively.

(Values after the supplement of paper PMC6555819.)
